Test results from PubChem BioAssay AID1159580 (chemical genetic matrix, 2015).
“And” between values parts separate entries of the source, which are not always exact repeats. Identical values can stand only once. Screen size: about 5,500 compounds; about 2,000 (36%) were called active. Roughly 18% stayed inconclusive and do not appear here. Rule as the data show it: active = normalized growth mostly below about 0.91 (no sharp cut-off); inconclusive = no clear call, values can overlap the other calls; inactive = mostly above about 0.92. The list shows a part of the results.

Assay: chemical genetic growth profiling, strain panel (AID 1159580);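 also: tested at 20 µM; growth read once vehicle control cultures reached saturation at 30 °C; 1 = growth at the plate median or of vehicle wells; lower values mean less growth of the strain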
Details: growth OD

Measured: normalized growth

COC(=O)C1=C(C)NC(C)=C(C(=O)OCCN(C)Cc2ccccc2)C1c1cccc([N+](=O)[O-])c1 (stereo unspecified)
inactive: S. cerevisiae deletion strains, locus YJR075W, strain HOC1, hits give low values 0.973 and 0.963 | S. cerevisiae deletion strains, locus YKL009W, strain mrt4, hits give low values 0.97 | S. cerevisiae deletion strains, locus YKL068W, hits give low values 0.994 | S. cerevisiae deletion strains, locus YKL085W, strain MDH1 (second series), hits give low values 0.993 | S. cerevisiae deletion strains, locus YKL085W, strain MDH1, hits give low values 0.993 | S. cerevisiae deletion strains, locus YKL160W, strain elf1, hits give low values 0.963 | S. cerevisiae deletion strains, locus YKL190W, strain CNB1, hits give low values 0.99 | S. cerevisiae deletion strains, locus YKR001C, strain vps1, hits give low values 1.01 | S. cerevisiae deletion strains, locus YKR026C, strain gcn3, hits give low values 0.97 | S. cerevisiae deletion strains, locus YKR091W, strain srl3, hits give low values 0.993 | S. cerevisiae deletion strains, locus YLL001W, strain dnm1, hits give low values 0.98 | S. cerevisiae deletion strains, locus YLL026W, hits give low values 0.998 | S. cerevisiae deletion strains, locus YLL041C, strain sdh2, hits give low values 0.968 | S. cerevisiae deletion strains, locus YLR027C, strain aat2, hits give low values 0.988 | S. cerevisiae deletion strains, locus YLR039C, strain RIC1, hits give low values 0.999 | S. cerevisiae deletion strains, locus YLR058C, strain SHM2, hits give low values 0.963 | S. cerevisiae deletion strains, locus YLR102C, strain apc9, hits give low values 0.987 | S. cerevisiae deletion strains, locus YLR113W, strain HOG1, hits give low values 0.93 | S. cerevisiae deletion strains, locus YLR221C, strain rsa3, hits give low values 0.982 | S. cerevisiae deletion strains, locus YLR258W, strain gsy2, hits give low values 0.973 | S. cerevisiae deletion strains, locus YLR262C, strain YPT6 (second series), hits give low values 0.952 | S. cerevisiae deletion strains, locus YLR262C, strain YPT6, hits give low values 0.947 | S. cerevisiae deletion strains, locus YLR268W, strain sec22, hits give low values 1 | S. cerevisiae deletion strains, locus YLR320W, strain mms22, hits give low values 0.986 | S. cerevisiae deletion strains, locus YLR330W, strain CHS5, hits give low values 0.993 | S. cerevisiae deletion strains, locus YLR342W, strain FKS1 (second series), hits give low values 0.957 | S. cerevisiae deletion strains, locus YLR342W, strain FKS1, hits give low values 0.996 | S. cerevisiae deletion strains, locus YLR357W, strain rsc2, hits give low values 0.965 | S. cerevisiae deletion strains, locus YLR370C, strain arc18, hits give low values 0.984 | S. cerevisiae deletion strains, locus YLR371W, strain rom2, hits give low values 0.967 | S. cerevisiae deletion strains, locus YLR384C, strain iki3, hits give low values 0.98 | S. cerevisiae deletion strains, locus YLR418C, strain cdc73, hits give low values 0.96 | S. cerevisiae deletion strains, locus YML016C, strain PPZ1, hits give low values 0.99 | S. cerevisiae deletion strains, locus YML032C, strain rad52, hits give low values 0.961 | S. cerevisiae deletion strains, locus YML120C, strain ndi1, hits give low values 1.02 | S. cerevisiae deletion strains, locus YML124C, strain tub3, hits give low values 0.992 | S. cerevisiae deletion strains, locus YMR058W, strain fet3, hits give low values 0.993 | S. cerevisiae deletion strains, locus YMR078C, strain ctf18, hits give low values 0.977 | S. cerevisiae deletion strains, locus YMR125W, strain sto1, hits give low values 0.978 | S. cerevisiae deletion strains, locus YMR129W, hits give low values 1 | S. cerevisiae deletion strains, locus YMR205C, strain PFK2, hits give low values 0.986 | S. cerevisiae deletion strains, locus YMR223W, strain ubp8, hits give low values 0.978 | S. cerevisiae deletion strains, locus YMR231W, strain pep5, hits give low values 0.998 | S. cerevisiae deletion strains, locus YMR263W, strain SAP30, hits give low values 0.988 | S. cerevisiae deletion strains, locus YMR307W, strain GAS1, hits give low values 0.744 | S. cerevisiae deletion strains, locus YNL067W, strain RPL9B, hits give low values 0.999 | S. cerevisiae deletion strains, locus YNL071W, strain lat1, hits give low values 0.97 | S. cerevisiae deletion strains, locus YNL128W, strain TEP1, hits give low values 0.987 and 1.05 | S. cerevisiae deletion strains, locus YNL153C, strain GIM3, hits give low values 0.98 | S. cerevisiae deletion strains, locus YNL175C, strain NOP13, hits give low values 1 | S. cerevisiae deletion strains, locus YNL183C, strain NPR1, hits give low values 0.923 | S. cerevisiae deletion strains, locus YNL197C, strain WHI3, hits give low values 1.02 | S. cerevisiae deletion strains, locus YNL209W, strain ssb2, hits give low values 0.978 | S. cerevisiae deletion strains, locus YNL224C, strain SQS1, hits give low values 0.993 | S. cerevisiae deletion strains, locus YNL233W, strain BNI4, hits give low values 0.981 | S. cerevisiae deletion strains, locus YNL248C, strain rpa49, hits give low values 0.968 | S. cerevisiae deletion strains, locus YNL250W, strain rad50, hits give low values 0.981 | S. cerevisiae deletion strains, locus YNL271C, strain bni1, hits give low values 1 | S. cerevisiae deletion strains, locus YNL298W, strain CLA4, hits give low values 0.996 | S. cerevisiae deletion strains, locus YNL307C, strain MCK1, hits give low values 0.968 | S. cerevisiae deletion strains, locus YNL322C, strain KRE1 (second series), hits give low values 0.996 | S. cerevisiae deletion strains, locus YNL322C, strain KRE1, hits give low values 0.995 | S. cerevisiae deletion strains, locus YNR049C, strain mso1, hits give low values 0.974 | S. cerevisiae deletion strains, locus YNR052C, strain pop2, hits give low values 0.999 | S. cerevisiae deletion strains, locus YOL006C, strain TOP1, hits give low values 1.01 | S. cerevisiae deletion strains, locus YOL012C, strain htz1 0.795 | S. cerevisiae deletion strains, locus YOL147C, strain pex11, hits give low values 0.99 | S. cerevisiae deletion strains, locus YOR001W, strain rrp6, hits give low values 0.994 | S. cerevisiae deletion strains, locus YOR061W, strain CKA2, hits give low values 0.964 | S. cerevisiae deletion strains, locus YOR069W, strain VPS5, hits give low values 1.01 | S. cerevisiae deletion strains, locus YOR070C, strain gyp1, hits give low values 0.979 | S. cerevisiae deletion strains, locus YOR080W, strain dia2, hits give low values 0.979 | S. cerevisiae deletion strains, locus YOR083W, strain WHI5 (second series), hits give low values 1.01 | S. cerevisiae deletion strains, locus YOR083W, strain WHI5, hits give low values 1 | S. cerevisiae deletion strains, locus YOR106W, strain vam3, hits give low values 0.971 | S. cerevisiae deletion strains, locus YOR136W, strain idh2, hits give low values 0.984 | S. cerevisiae deletion strains, locus YOR144C, strain elg1, hits give low values 0.999 | S. cerevisiae deletion strains, locus YOR184W, strain ser1, hits give low values 0.956 | S. cerevisiae deletion strains, locus YOR231W, strain MKK1, hits give low values 0.969 | S. cerevisiae deletion strains, locus YOR265W, strain rbl2, hits give low values 0.999 | S. cerevisiae deletion strains, locus YOR270C, strain vph1, hits give low values 0.939 | S. cerevisiae deletion strains, locus YOR290C, strain snf2, hits give low values 0.975 | S. cerevisiae deletion strains, locus YOR316C, strain cot1, hits give low values 0.98 | S. cerevisiae deletion strains, locus YPL051W, strain arl3, hits give low values 0.979 | S. cerevisiae deletion strains, locus YPL055C, strain LGE1, hits give low values 0.951 and 0.966 | S. cerevisiae deletion strains, locus YPL078C, strain atp4, hits give low values 0.995 | S. cerevisiae deletion strains, locus YPL106C, strain sse1, hits give low values 0.887 | S. cerevisiae deletion strains, locus YPL240C, strain hsp82, hits give low values 0.985 | S. cerevisiae deletion strains, locus YPL241C, strain CIN2, hits give low values 0.991 and 0.972 | S. cerevisiae deletion strains, locus YPL256C, strain CLN2, hits give low values 0.957 | S. cerevisiae deletion strains, locus YPR119W, strain clb2, hits give low values 0.984 | S. cerevisiae deletion strains, locus YPR141C, strain kar3, hits give low values 0.982 | S. cerevisiae deletion strains, locus YPR163C, strain tif3, hits give low values 0.996 | S. cerevisiae deletion strains, locus YPR167C, strain met16, hits give low values 0.988 | S. cerevisiae deletion strains, strain wtn01, hits give low values 0.981 | S. cerevisiae strains, strain wild type, hits give low values 0.998
